Measurements taken from PubChem BioAssay (Tox21).
Results filed as inconclusive are left out. Entries that show only a call come without a potency. Unmarked numbers belong to inactive results. The source made the active and inactive calls. The call rests on the fitted dose curve; in most records, active means well fitted curve in the direction sought with a large enough effect in the repeat runs; inconclusive means weak or mixed curves; inactive means no such curve, though single readings can be large; an effect the other way counts as inactive or inconclusive.

Assay: qHTS RealTime-Glo MT Cell Viability Assay in HepG2 cells - 8 hour (AID 1224873); further: nearly all actives have a fitted effect of over 55% in size
Settings: RealTime-Glo luminescence; series mostly up to 76.8 µM
Outline: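 Real-time viability: cells seeded at 600 per well together with NanoLuc and cell-permeant prosubstrate, compounds added after 5 h incubation. Luminescence tracked at 0, 8, 16, 24, 32 and 40 h of exposure.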
Potency means the concentration at half of the fitted maximal effect.

Which Potency does the source give for `CC(C)Cc1ccc(C(C)C(=O)OCc2ccccn2)cc1` (centres undefined) here?
Its Potency is “inactive”.

For `CN1CCN(C(c2ccccc2)c2ccccc2)CC1`, which Potency is on record?
Its Potency is “inactive”.

For `C/C(=C(\CCOP(=O)(O)O)SC(=O)c1ccccc1)N(C=O)Cc1cnc(C)nc1N`, which viability change, negative = cytotoxic is on record?
The viability change, negative = cytotoxic was 2.94% [at 6.97 µM].

Which Potency does the source give for `C=C(C)C(=O)OCCOCC` here?
Its Potency is “inactive”.

For `COc1ccc(C(=O)c2ccc(OC)cc2O)c(O)c1`, which Potency is on record?
Its Potency is “inactive”.

For `NS(=O)(=O)c1ccc(N2CCCCS2(=O)=O)cc1`, which Potency is on record?
The Potency was “inactive”.

For `O=C(O)c1ccc(-n2nc(-c3ccccc3O)nc2-c2ccccc2O)cc1`, which Potency is on record?
The Potency was “inactive”.

Which Potency does the source give for `CCOc1ccc(O)cc1` here?
Its Potency is “inactive”.

For `CN(Cc1ccc(C(C)(C)C)cc1)Cc1cccc2ccccc12`, which Potency is on record?
Its Potency is “inactive”.

With `CC(=O)c1ccc2c(c1)N(CCCN(C)C)c1ccccc1S2` as the compound, how does the Potency read?
The Potency was “inactive”.

For `CCCn1cnc2c1c(=O)n(CCCCC(C)=O)c(=O)n2C`, which Potency is on record?
The Potency was “inactive”.

With `CCCC(=O)Nc1ccc(O)c(C(C)=O)c1` as the compound, how does the Potency read?
The Potency was “inactive”.

For `CC(C)CC(=O)C1C(=O)c2ccccc2C1=O`, which Potency is on record?
Its Potency is “inactive”.

Which Potency does the source give for `CN(C)c1ccc(CCO)cc1` here?
The Potency was “inactive”.

Which Potency does the source give for `CCN(CC)CCOC(=O)C(c1ccccc1)C1CCCCC1` (centres undefined) here?
The Potency was “inactive”.

For `Cc1ccc(C(=O)Oc2ccc(C(O)CNC(C)(C)C)cc2OC(=O)c2ccc(C)cc2)cc1` (centres undefined), which Potency is on record?
Its Potency is 21.3 µM (active).

For `CCCCCCCCCCCCCCCCCCOS(=O)(=O)O`, which Potency is on record?
Its Potency is “inactive”.

With `Cc1[nH]c(C)c(Cl)c(=O)c1Cl` as the compound, how does the viability change, negative = cytotoxic read?
Its viability change, negative = cytotoxic is 0.139% [at 15.8 µM].

With `C/C=C/C=C/CO` as the compound, how does the Potency read?
The Potency was “inactive”.

With `COc1cc(Cl)c(OC)cc1N` as the compound, how does the Potency read?
The Potency was “inactive”.

Which Potency does the source give for `Nc1c(CC(=O)O)cccc1C(=O)c1ccc(Br)cc1` here?
Its Potency is “inactive”.

With `CNCCCCOc1ccccc1Cc1ccccc1` as the compound, how does the Potency read?
Its Potency is “inactive”.

With `Brc1c2ccccc2cc2ccccc12` as the compound, how does the Potency read?
Its Potency is “inactive”.

For `Cc1ccc(N=Nc2c(O)c(C(=O)O)cc3ccccc23)c(S(=O)(=O)O)c1`, which Potency is on record?
Its Potency is “inactive”.

With `CCCCC(CC)COC(=O)COc1ccc(Cl)cc1Cl` (centres undefined) as the compound, how does the Potency read?
Its Potency is “inactive”.

Which Potency does the source give for `O=C(CS)Nc1ccccc1` here?
The Potency was “inactive”.

With `O=C(O)c1ccccc1Cl` as the compound, how does the Potency read?
The Potency was “inactive”.

For `CC(=O)OC[C@H]1O[C@@H](n2ncc(=O)[nH]c2=O)[C@H](OC(C)=O)[C@@H]1OC(C)=O`, which Potency is on record?
The Potency was “inactive”.

With `Clc1ccc2c(c1)CCc1cccnc1C2=C1CCNCC1` as the compound, how does the Potency read?
The Potency was “inactive”.

Assay: qHTS RealTime-Glo MT Cell Viability Assay in HEK293 cells - 40 hour (AID 1224874); further: nearly all actives have a fitted effect of over 50% in size
Settings: RealTime-Glo luminescence; max response: hits give low values
Outline: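 Real-time viability in HEK293: signal arises when living cells convert a prosubstrate for NanoLuc in the medium, so luminescence tracks viable cell number. Compound (23 nL, DMSO) added 5 h post-seeding; kinetic reads at 0–40 h, 37 C.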

Which max response does the source give for `N=c1ccn2c(n1)O[C@H]1[C@H](O)[C@@H](CO)O[C@H]12` here?
The max response was 22.1%.

For `CC1=CC=C(C(C)C)CC1`, which max response is on record?
The max response was 1.32%.

For `CN1CCN(C(c2ccccc2)c2ccccc2)CC1`, which max response is on record?
The max response was -1.32%.

For `C/C(=C(\CCOP(=O)(O)O)SC(=O)c1ccccc1)N(C=O)Cc1cnc(C)nc1N`, which max response is on record?
The max response was 6.16%.

With `C=C(C)C(=O)OCCOCC` as the compound, how does the max response read?
Its max response is 17.3%.

For `COc1ccc(C(=O)c2ccc(OC)cc2O)c(O)c1`, which Potency is on record?
Its Potency is 24.7 µM (active).

With `C[N+]1(C)CCC(OC(=O)C(O)(c2ccccc2)C2CCCC2)C1` (centres undefined) as the compound, how does the max response read?
Its max response is 3.92%.

With `NS(=O)(=O)c1ccc(N2CCCCS2(=O)=O)cc1` as the compound, how does the max response read?
The max response was -0.0797%.

For `CCOc1ccc(O)cc1`, which Potency is on record?
Its Potency is 11 µM (active).

Which max response does the source give for `CN(Cc1ccc(C(C)(C)C)cc1)Cc1cccc2ccccc12` here?
The max response was -22.5%.

With `CCCn1cnc2c1c(=O)n(CCCCC(C)=O)c(=O)n2C` as the compound, how does the max response read?
The max response was -0.107%.

For `CCCC(=O)Nc1ccc(O)c(C(C)=O)c1`, which max response is on record?
Its max response is -1.71%.

Which max response does the source give for `CC(C)CC(=O)C1C(=O)c2ccccc2C1=O` here?
Its max response is 0.634%.

For `CN(C)c1ccc(CCO)cc1`, which Potency is on record?
Its Potency is 34.5 µM (active).

Which max response does the source give for `Cc1[nH]c(C)c(Cl)c(=O)c1Cl` here?
The max response was -19.8%.

Which max response does the source give for `Nc1c(CC(=O)O)cccc1C(=O)c1ccc(Br)cc1` here?
The max response was 13%.

For `CCCCCCCCCc1ccc(OCCOCCO)cc1`, which Potency is on record?
The Potency was 1.03 µM (active).

With `Brc1c2ccccc2c(Br)c2ccccc12` as the compound, how does the max response read?
Its max response is 1.72%.

Which Potency does the source give for `CNCCCCOc1ccccc1Cc1ccccc1` here?
The Potency was 23.9 µM (active).

For `Brc1c2ccccc2cc2ccccc12`, which max response is on record?
Its max response is -17.1%.

For `Cc1ccc(N=Nc2c(O)c(C(=O)O)cc3ccccc23)c(S(=O)(=O)O)c1`, which max response is on record?
Its max response is 1.56%.

With `CCCCC(CC)COC(=O)COc1ccc(Cl)cc1Cl` (centres undefined) as the compound, how does the max response read?
The max response was 11%.

With `O=C(CS)Nc1ccccc1` as the compound, how does the max response read?
Its max response is -18%.

Which max response does the source give for `O=C(O)c1ccccc1Cl` here?
The max response was -1.6%.

Assay: A CellTox Green Cytotoxicity Assay to monitor cytotoxicity in HEK293 cells - 24 hour (AID 1224875); further: nearly all actives have a fitted effect of over 45% in size
Settings: CellTox Green fluorescence; series mostly up to 76.8 µM
Outline: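 Cells (HEK293, 600/well) and dye reagent are dispensed together. After 5 h at 37 C, 23 nL compound is pinned in. Plates stay at 37 C for 40 h with fluorescence read at 0h, 8h, 16h, 24h, 32h and 40h.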

With `N=c1ccn2c(n1)O[C@H]1[C@H](O)[C@@H](CO)O[C@H]12` as the compound, how does the Potency read?
Its Potency is “inactive”.

Which Potency does the source give for `CC(C)Cc1ccc(C(C)C(=O)OCc2ccccn2)cc1` (centres undefined) here?
Its Potency is “inactive”.

With `CC1=CC=C(C(C)C)CC1` as the compound, how does the Potency read?
Its Potency is “inactive”.

For `CN1CCN(C(c2ccccc2)c2ccccc2)CC1`, which Potency is on record?
Its Potency is “inactive”.

With `C/C(=C(\CCOP(=O)(O)O)SC(=O)c1ccccc1)N(C=O)Cc1cnc(C)nc1N` as the compound, how does the activity change read?
Its activity change is -4.36% [at 6.97 µM, hits give high values].

Which Potency does the source give for `C=C(C)C(=O)OCCOCC` here?
The Potency was “inactive”.

For `CCOC(=O)COC(=O)c1cc(Oc2ccc(C(F)(F)F)cc2Cl)ccc1[N+](=O)[O-]`, which Potency is on record?
The Potency was “inactive”.

For `C[N+]1(C)CCC(OC(=O)C(O)(c2ccccc2)C2CCCC2)C1` (centres undefined), which Potency is on record?
Its Potency is 23.9 µM (active).

Which Potency does the source give for `NS(=O)(=O)c1ccc(N2CCCCS2(=O)=O)cc1` here?
The Potency was “inactive”.

For `O=C(O)c1ccc(-n2nc(-c3ccccc3O)nc2-c2ccccc2O)cc1`, which Potency is on record?
Its Potency is “inactive”.

With `CCOc1ccc(O)cc1` as the compound, how does the Potency read?
The Potency was “inactive”.

With `CC(=O)c1ccc2c(c1)N(CCCN(C)C)c1ccccc1S2` as the compound, how does the Potency read?
Its Potency is “inactive”.

For `CCCn1cnc2c1c(=O)n(CCCCC(C)=O)c(=O)n2C`, which Potency is on record?
The Potency was “inactive”.

With `CCCC(=O)Nc1ccc(O)c(C(C)=O)c1` as the compound, how does the Potency read?
The Potency was “inactive”.

With `CC(C)CC(=O)C1C(=O)c2ccccc2C1=O` as the compound, how does the Potency read?
The Potency was “inactive”.

With `CN(C)c1ccc(CCO)cc1` as the compound, how does the Potency read?
Its Potency is “inactive”.

Which Potency does the source give for `CCN(CC)CCOC(=O)C(c1ccccc1)C1CCCCC1` (centres undefined) here?
The Potency was 23.9 µM (active).

For `Cc1ccc(C(=O)Oc2ccc(C(O)CNC(C)(C)C)cc2OC(=O)c2ccc(C)cc2)cc1` (centres undefined), which Potency is on record?
The Potency was 23.9 µM (active).

Which activity change does the source give for `Cc1[nH]c(C)c(Cl)c(=O)c1Cl` here?
The activity change was -5.28% [at 15.8 µM, hits give high values].

For `C/C=C/C=C/CO`, which Potency is on record?
Its Potency is “inactive”.

Which Potency does the source give for `COc1cc(Cl)c(OC)cc1N` here?
The Potency was “inactive”.

For `Nc1c(CC(=O)O)cccc1C(=O)c1ccc(Br)cc1`, which Potency is on record?
The Potency was “inactive”.

For `CCCCCCCCCc1ccc(OCCOCCO)cc1`, which Potency is on record?
Its Potency is 14.5 µM (active).

With `Brc1c2ccccc2c(Br)c2ccccc12` as the compound, how does the activity change read?
Its activity change is -0.621% [at 6.97 µM, hits give high values].

For `Brc1c2ccccc2cc2ccccc12`, which Potency is on record?
Its Potency is “inactive”.

For `Cc1ccc(N=Nc2c(O)c(C(=O)O)cc3ccccc23)c(S(=O)(=O)O)c1`, which Potency is on record?
The Potency was “inactive”.

With `CCCCC(CC)COC(=O)COc1ccc(Cl)cc1Cl` (centres undefined) as the compound, how does the Potency read?
The Potency was “inactive”.

With `O=C(CS)Nc1ccccc1` as the compound, how does the Potency read?
The Potency was “inactive”.

For `O=C(O)c1ccccc1Cl`, which Potency is on record?
Its Potency is “inactive”.

Which Potency does the source give for `CC(=O)OC[C@H]1O[C@@H](n2ncc(=O)[nH]c2=O)[C@H](OC(C)=O)[C@@H]1OC(C)=O` here?
The Potency was “inactive”.

Which Potency does the source give for `Clc1ccc2c(c1)CCc1cccnc1C2=C1CCNCC1` here?
Its Potency is “inactive”.
